Article PMC4336329 (PLoS ONE, 2015)
Among all 310,000 compounds or so, about 14,000 (4.5%) showed an effect of 50% or more. Effects have a minus sign here. What follows is part of a selection rich in strong results, with near analogues and random picks from the rest.

biological target: human ether-à-go-go-related gene (hERG) potassium channel (human, UniProt Q12809); assay: primary screen, population patch clamp on CHO cells stably expressing hERG; higher = less effect of the substance
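Also: peak tail current of the secondary pulse compared with the same well before compound.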

Sequence of human ether-à-go-go-related gene (hERG) potassium channel (Q12809 whole entry, looked up): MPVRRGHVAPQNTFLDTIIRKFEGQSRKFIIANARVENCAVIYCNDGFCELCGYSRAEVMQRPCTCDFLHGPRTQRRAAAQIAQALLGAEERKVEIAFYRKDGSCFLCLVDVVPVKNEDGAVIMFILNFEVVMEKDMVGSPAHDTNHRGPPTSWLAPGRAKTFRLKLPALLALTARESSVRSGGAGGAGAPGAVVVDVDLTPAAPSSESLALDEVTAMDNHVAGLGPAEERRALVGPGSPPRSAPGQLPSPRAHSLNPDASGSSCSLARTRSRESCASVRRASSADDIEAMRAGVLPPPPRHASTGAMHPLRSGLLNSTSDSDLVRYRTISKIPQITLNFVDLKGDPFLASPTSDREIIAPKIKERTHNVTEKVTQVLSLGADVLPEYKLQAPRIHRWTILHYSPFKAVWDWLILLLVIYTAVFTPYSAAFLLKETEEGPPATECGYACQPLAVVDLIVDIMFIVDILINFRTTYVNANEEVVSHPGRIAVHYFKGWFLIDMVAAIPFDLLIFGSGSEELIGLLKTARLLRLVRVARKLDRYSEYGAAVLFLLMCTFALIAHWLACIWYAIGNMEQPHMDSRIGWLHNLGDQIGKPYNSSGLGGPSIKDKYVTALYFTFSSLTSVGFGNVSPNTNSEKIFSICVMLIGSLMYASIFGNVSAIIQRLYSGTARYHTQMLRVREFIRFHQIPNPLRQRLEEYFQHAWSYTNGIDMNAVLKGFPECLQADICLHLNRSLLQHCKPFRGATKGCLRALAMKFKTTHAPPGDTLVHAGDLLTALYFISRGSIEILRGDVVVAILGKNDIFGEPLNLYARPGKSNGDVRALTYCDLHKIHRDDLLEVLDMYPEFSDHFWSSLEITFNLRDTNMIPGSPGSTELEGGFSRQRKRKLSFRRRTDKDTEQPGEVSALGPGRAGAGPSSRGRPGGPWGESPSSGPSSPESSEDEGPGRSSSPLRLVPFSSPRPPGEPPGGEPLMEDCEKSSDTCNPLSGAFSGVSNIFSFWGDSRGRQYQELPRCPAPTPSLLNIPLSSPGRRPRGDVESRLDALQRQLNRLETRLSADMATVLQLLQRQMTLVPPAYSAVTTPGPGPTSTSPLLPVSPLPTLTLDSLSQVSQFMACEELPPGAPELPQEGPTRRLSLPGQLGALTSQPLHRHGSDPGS

SMILES | hERG current change (%, negative = inhibition) at 10uM
COc1ccc(S(=O)(=O)N(CC(=O)N2CCN(C)CC2)C2CCCCC2)cc1OC | -7.66%
O=C(O)C(Cc1ccccc1)N1C(=O)c2c(Cl)c(Cl)c(Cl)c(Cl)c2C1=O (stereo not shown) | 3%
CS(=O)(=O)N1CCC(C(=O)Nc2ccc3c(c2)OCO3)CC1 | -7.81%
CCc1c(C)nc2ncnn2c1N1CCCC(C(=O)NCCc2ccccc2)C1 (stereo not shown) | -15.2%
COc1ccc(-c2occ(C(=O)O)c2C(=O)O)cc1 | -3.07%
O=[N+]([O-])c1cccc(NC(=S)NCc2ccncc2)c1 | 0.695%
O=C(Nc1ccc(F)cc1F)N1CCCN(c2ccc(C(F)(F)F)cn2)CC1 | -12.4%
Cc1ccccc1NC(NC(=O)OCCn1c([N+](=O)[O-])cnc1C)C(Cl)(Cl)Cl (stereo not shown) | 2.42%
Cc1ccc(NC(=O)CN(C)C(=O)c2ccc3[nH]c4c(c3c2)CC(C)CC4)cc1 (stereo not shown) | 8.58%
O=P(O)(CCc1ccccn1)CN1CCCCC1 | -67.6%
Cl.O=C(CN1CCN(Cc2ccccc2)CC1)Nc1ccc2c(c1)CCC2 | -47.6%
CCOC(=O)C1(CCOC)CCN(Cc2nc(C(C)C)cs2)CC1 | 41%
Cc1cccc(CSc2ccc3nnc(-c4ccccn4)n3n2)c1 | -75.7%
Cc1cc(Cl)ccc1NC(=O)CN1C(=O)NC2(CCCc3ccccc32)C1=O (stereo not shown) | -1.38%
COCC1CCCN(Cc2cn(Cc3ccccc3)nc2-c2cc3ccccc3o2)C1 (stereo not shown) | -72.8%
COC(=O)N/N=C\c1ccc(OC/C=C/c2ccccc2)c(OC)c1 | 6.04%
CN1C(=S)SC(/[N+]([O-])=C\c2ccccc2)C1(C)C (stereo not shown) | -15.4%
CCN(CC)S(=O)(=O)c1ccc(NC2CCN(Cc3ccccc3)CC2)nc1 | -57.9%
CN(C)S(=O)(=O)c1cc(S(=O)(=O)N(C)C)c(Cl)cc1N | -8.31%
Br.CCN(CC)CCn1c(=N)n(CC(=O)c2ccc(Br)s2)c2ccccc21 | -76.9%
O=C(c1ccco1)N1CCN(c2ncnc3scc(-c4cccs4)c23)CC1 | -63.9%
COc1cc(C2C(=O)N(C3CCCC3)CC(=O)N2Cc2ccco2)ccc1OC(C)C (stereo not shown) | -27.6%

SMILES | hERG current change (%, negative = inhibition) at 10uM
CC1CCN(c2nc3c(=O)[nH]c(N)nc3n2[C@@H]2O[C@H](CO)[C@@H](O)[C@H]2O)CC1 | 13.6%
COC(=O)c1ccc(NC(=O)C[n+]2ccccc2C)cc1.[Cl-] | 10.1%
CCOCCCN(C(=O)Cn1nnc(-c2ccc(OC)c(OC)c2)n1)C(C(=O)NCC1CCCO1)c1ccc(F)cc1 (stereo not shown) | -12.8%
CCOc1ccc(C(=O)NC(=S)NCCCN2CCOCC2)cc1 | -50.1%
CCOC(=O)c1c(C)[nH]c(C(=O)CSc2ccccc2)c1C | 3.05%
CNC(=O)c1cc2cc(OC)ccc2oc1=N | 10.4%
CCCOc1ccc(C(C)=O)cc1CSc1nc(O)cc(=O)[nH]1 | 14.4%
O=C(O)C(=O)O.O=C(c1ccco1)N1CCN(Cc2cccc([N+](=O)[O-])c2)CC1 | -20.3%
O=C(NCc1cccnc1)c1ccc(Cl)c(S(=O)(=O)N2CCCCCC2)c1 | -36.2%
Nn1c(SCc2ccc([N+](=O)[O-])cc2)nc2ccccc2c1=O | 17.8%
O=C(Nc1ccc(Cl)cn1)c1ccccc1F | -1.25%
CC(C)Cc1ccc(C(C)C(=O)OCC(=O)c2c[nH]c3ccccc23)cc1 (stereo not shown) | 3.98%
O=c1c2[nH]c3ccc(F)cc3c2ncn1CCN1CCOCC1 | -41.1%
CCOC(=O)NC(Nc1sc2c(c1C(=O)OC)CCN(C)C2)(C(F)(F)F)C(F)(F)F | -13.2%
COc1ccc2[nH]c3c(=O)n4c(nc3c2c1)SCC4 | 6.11%
Cc1cc(C)c(NC(=S)NCC2CCN(C(C)c3ccccc3)C2)c(C)c1 (stereo not shown) | -22.4%
Cc1ccc(S(=O)(=O)N2C(=O)CCC2C(=O)Nn2cnnc2)cc1 (stereo not shown) | 5.62%
CCCN1CCC(CCOc2ccccc2)(C(=O)OCC)CC1 | -58.5%
Cc1nc(Sc2ccc(Cl)cc2)c(C#N)c(C)c1[N+](=O)[O-] | 6.1%
CCOC(=O)c1nn(-c2ccccc2)c(=O)cc1SC(C)C | -19.1%
Cc1ccc(OCCCCCN2CCOCC2)cc1 | 4.39%
